# Data as given in PubChem BioAssay (NCI).
# About 83,000 compounds went through this panel and 20% of them were active in at least one assay; those are over-represented in the sample as a whole.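 96-well plates, one dose, 48 hours. Percent growth reported; active if below 10.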 Values without a mark were called inactive. The source made the active and inactive calls.
# System: NCI-H23 lung
# Experiment: NCI-60 one-dose screen, 48 h (100 = growth as untreated, 0 = no growth, -100 = all killed)
# Conditions: 10 µM unless noted
row,SMILES,growth
1,CN(C[C@H]1Cc2c(cccc2N2CCN(c3ncccn3)CC2)CN1)[C@H]1CCCc2cccnc21,45.5%
2,COc1ccc(-c2cnoc2-c2ccc(OC)cc2O)cc1,29.9%
3,COc1ccc(/C=N\NC(=O)CN2CCN(c3cc4c(cc3F)c(=O)c(C(=O)N/N=C/c3ccc(OC)c(OC)c3)cn4C3CC3)CC2)cc1OC,-32% (active)
4,C1=Cc2ccccc2N(c2nnc(-c3ccccc3)o2)c2ccccc21,103%
5,COc1ccc(-c2nc3sc(-c4cc(OC)c(OC)c(OC)c4)nn3c2/C=C2/C(=O)Nc3ccc(F)cc32)cc1,2.52% (active)
6,O=C(Oc1ccccc1[N+](=O)[O-])C1CCCN1C(=O)OCc1ccccc1 (stereo not drawn),95.1%
7,CC(C)(C)OC(=O)NC(CSCc1ccccc1)C(=O)ON1C(=O)CCC1=O (stereo not drawn),94.3%
8,O=S(=O)(NCCCNc1nccc(-n2ccc3cccnc32)n1)c1ccc(Br)cc1,108%
9,COc1ccc(/C=C2\Oc3cc(OCCCN4CCCC4)ccc3C2=O)cc1,87.2%
10,Cc1csc(NC(c2ccc(Br)cc2)c2c(C)nc3ccccn23)n1 (stereo not drawn),84%
11,Cn1c(=O)cc(NC(=O)CN2CCN(c3cc4c(cc3F)c(=O)c(C(=O)O)cn4C3CC3)CC2)[nH]c1=O,99.9%
12,CC(C)(C)n1cc(-c2ccnc(NCCNS(=O)(=O)c3ccc(F)cc3)c2)c(-c2cccc(O)c2)n1,58.2%
13,CC(C)(C)n1cc(-c2ccnc(NCCNS(=O)(=O)c3ccc(Cl)cc3)c2)c(-c2cccc(O)c2)n1,64.7%
14,O=C1Nc2ccc3c(c2/C1=C\c1cc2c(cc1Br)OCO2)OCO3,19.5%
15,Cc1ccc(N2CCN(C(C)C(N)=O)CC2)cc1 (stereo not drawn),104%
16,COc1cc(NC(N)=NCCC(C)(C)Oc2ccc(C(F)(F)F)cc2)ncc1C#N,1.1% (active)
17,CCc1ccc(-c2ccc(=O)n(-c3ccc(S(N)(=O)=O)cc3)n2)cc1,59.9%
18,CC[N+](CC)=c1cc2oc3cc(N(C)C)ccc3nc-2cc1C,8.14% (active)
19,COc1cccc(-c2nc3sccn3c2-c2ccnc(NCCCNS(=O)(=O)c3ccc(F)cc3)c2)c1,30.6%
20,N[C@H]1CN(C(=O)c2cc3cc(Br)c(F)c(F)c3[nH]2)C[C@@H]1O,96.3%

row,SMILES,growth
1,O=C(N/N=C/C=C\c1ccccc1)C(=O)N/N=C/C=C/c1ccccc1,103%
2,O=C(O)COc1ccc(-c2cssc2=S)cc1,102%
3,CCOC(=O)c1c(NS(=O)(=O)c2ccc(C)cc2)sc2c1CCC1(C2)OCCO1,94.2%
4,Cc1nc2ncccc2nc1Nc1ccc(S(=O)(=O)Nc2ccccn2)cc1,90.6%
5,Fc1ccc(Nc2ncnc3ccc(-c4cnc5[nH]ccc5c4)cc23)cc1Cl,36.1%
6,COc1ccc(C2C(C#N)=C(N)Oc3c2ccc2ccccc32)cc1 (stereo not drawn),52.8%
7,COc1ccc(C(=O)N2NC(=O)/C(=C/c3cn(-c4ccccc4)nc3-c3ccccc3)N=C2c2ccccc2)cc1,97.3%
8,C=C1C(=O)O[C@H]2[C@H]1CC/C(Cn1cc(CNC(=O)Cc3cn(C(=O)c4ccc(Cl)cc4)c4ccc(OC)cc34)nn1)=C\CC[C@@]1(C)O[C@@H]21,19.7%
9,CCCCC(CC)OC(=O)C(Br)CC (stereo not drawn),92.7%
10,O=C1/C(=C/c2ccccc2)Oc2ccc(O)c(I)c21,96.5%
11,COC(=O)c1cc2cc(-c3ccc(OC)cc3)cnc2[nH]1,36.8%
12,c1coc(CNc2ccnc(Nc3ccc(OCCN4CCCCC4)cc3)n2)c1,86.7%
13,COc1ccc2[nH]c(C(=O)OCc3ccc4c(Cl)cc(Cl)c(O)c4n3)cc2c1,-23.9% (active)
14,CCOC(=O)C1CCNC(=O)C1=O (stereo not drawn),107%
15,O=C(O)C1CCCCN1c1nc(Cl)nc(Cl)n1 (stereo not drawn),98.9%
16,C=C1CCC2C(C)(CO)C(O)CCC2(C)C1CC(NCc1ccccc1)C1=CCOC1=O (stereo not drawn),98.9%
17,CCCCCCCCCCCC(=O)NCCC[N+](C)(C)CC(=O)[O-],93.2%
18,CN(CCCCCl)P(=O)(OCc1ccc([N+](=O)[O-])o1)C(F)(F)C[C@H](NC(=O)CNC(=O)c1ccc(N=[N+]=[N-])cc1)C(=O)NCCc1ccc(O)cc1 (stereo partly drawn),99.4%
19,NC(N)=Nc1nc2ccccc2o1,108%

# System: NCI-H226 lung
# Experiment: as above
# Conditions: 10 µM unless noted
row,SMILES,growth
1,CN(C[C@H]1Cc2c(cccc2N2CCN(c3ncccn3)CC2)CN1)[C@H]1CCCc2cccnc21,39.4%
2,COc1ccc(-c2cnoc2-c2ccc(OC)cc2O)cc1,78.8%
3,COc1ccc(/C=N\NC(=O)CN2CCN(c3cc4c(cc3F)c(=O)c(C(=O)N/N=C/c3ccc(OC)c(OC)c3)cn4C3CC3)CC2)cc1OC,52.1%
4,C1=Cc2ccccc2N(c2nnc(-c3ccccc3)o2)c2ccccc21,81.7%
5,COc1ccc(-c2nc3sc(-c4cc(OC)c(OC)c(OC)c4)nn3c2/C=C2/C(=O)Nc3ccc(F)cc32)cc1,110%
6,O=C(Oc1ccccc1[N+](=O)[O-])C1CCCN1C(=O)OCc1ccccc1 (stereo not drawn),99.8%
7,CC(C)(C)OC(=O)NC(CSCc1ccccc1)C(=O)ON1C(=O)CCC1=O (stereo not drawn),110%
8,O=S(=O)(NCCCNc1nccc(-n2ccc3cccnc32)n1)c1ccc(Br)cc1,96.5%
9,COc1ccc(/C=C2\Oc3cc(OCCCN4CCCC4)ccc3C2=O)cc1,93%
10,Cc1csc(NC(c2ccc(Br)cc2)c2c(C)nc3ccccn23)n1 (stereo not drawn),81.6%
11,Cn1c(=O)cc(NC(=O)CN2CCN(c3cc4c(cc3F)c(=O)c(C(=O)O)cn4C3CC3)CC2)[nH]c1=O,95.5%
12,CC(C)(C)n1cc(-c2ccnc(NCCNS(=O)(=O)c3ccc(F)cc3)c2)c(-c2cccc(O)c2)n1,50.4%
13,CC(C)(C)n1cc(-c2ccnc(NCCNS(=O)(=O)c3ccc(Cl)cc3)c2)c(-c2cccc(O)c2)n1,67.5%
14,O=C1Nc2ccc3c(c2/C1=C\c1cc2c(cc1Br)OCO2)OCO3,13.4%
15,Cc1ccc(N2CCN(C(C)C(N)=O)CC2)cc1 (stereo not drawn),109%
16,COc1cc(NC(N)=NCCC(C)(C)Oc2ccc(C(F)(F)F)cc2)ncc1C#N,60.3%
17,CCc1ccc(-c2ccc(=O)n(-c3ccc(S(N)(=O)=O)cc3)n2)cc1,94.1%
18,CC[N+](CC)=c1cc2oc3cc(N(C)C)ccc3nc-2cc1C,79%
19,COc1cccc(-c2nc3sccn3c2-c2ccnc(NCCCNS(=O)(=O)c3ccc(F)cc3)c2)c1,27.5%
20,N[C@H]1CN(C(=O)c2cc3cc(Br)c(F)c(F)c3[nH]2)C[C@@H]1O,83.7%

row,SMILES,growth
1,O=C(N/N=C/C=C\c1ccccc1)C(=O)N/N=C/C=C/c1ccccc1,111%
2,O=C(O)COc1ccc(-c2cssc2=S)cc1,99.1%
3,CCOC(=O)c1c(NS(=O)(=O)c2ccc(C)cc2)sc2c1CCC1(C2)OCCO1,85.8%
4,Cc1nc2ncccc2nc1Nc1ccc(S(=O)(=O)Nc2ccccn2)cc1,94.5%
5,Fc1ccc(Nc2ncnc3ccc(-c4cnc5[nH]ccc5c4)cc23)cc1Cl,4.94% (active)
6,COc1ccc(C2C(C#N)=C(N)Oc3c2ccc2ccccc32)cc1 (stereo not drawn),39.4%
7,COc1ccc(C(=O)N2NC(=O)/C(=C/c3cn(-c4ccccc4)nc3-c3ccccc3)N=C2c2ccccc2)cc1,102%
8,C=C1C(=O)O[C@H]2[C@H]1CC/C(Cn1cc(CNC(=O)Cc3cn(C(=O)c4ccc(Cl)cc4)c4ccc(OC)cc34)nn1)=C\CC[C@@]1(C)O[C@@H]21,70.9%
9,CCCCC(CC)OC(=O)C(Br)CC (stereo not drawn),108%
10,O=C1/C(=C/c2ccccc2)Oc2ccc(O)c(I)c21,74.9%
11,COC(=O)c1cc2cc(-c3ccc(OC)cc3)cnc2[nH]1,45.1%
12,c1coc(CNc2ccnc(Nc3ccc(OCCN4CCCCC4)cc3)n2)c1,68.1%
13,COc1ccc2[nH]c(C(=O)OCc3ccc4c(Cl)cc(Cl)c(O)c4n3)cc2c1,-59% (active)
14,CCOC(=O)C1CCNC(=O)C1=O (stereo not drawn),97%
15,O=C(O)C1CCCCN1c1nc(Cl)nc(Cl)n1 (stereo not drawn),89.1%
16,C=C1CCC2C(C)(CO)C(O)CCC2(C)C1CC(NCc1ccccc1)C1=CCOC1=O (stereo not drawn),100%
17,CCCCCCCCCCCC(=O)NCCC[N+](C)(C)CC(=O)[O-],93.8%
18,CN(CCCCCl)P(=O)(OCc1ccc([N+](=O)[O-])o1)C(F)(F)C[C@H](NC(=O)CNC(=O)c1ccc(N=[N+]=[N-])cc1)C(=O)NCCc1ccc(O)cc1 (stereo partly drawn),105%
19,NC(N)=Nc1nc2ccccc2o1,107%
